Dicer processing = blocks human Dicer maturation of pre-miR-21 | Q9UPY3 | cat-ELCCA pre-miR-21 Dicer processing, chemiluminescence; hits give high values | z-score at 25 µM | actives 6% (n = 47,000) | AID 1347074; in the data active = z-score above about 3, passing the limit was not always enough;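 also: plate controls were vehicle for no effect and no enzyme for full effect; higher signal means more uncleaved substrate so more Dicer inhibition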
Target sequence (Q9UPY3 whole entry, looked up): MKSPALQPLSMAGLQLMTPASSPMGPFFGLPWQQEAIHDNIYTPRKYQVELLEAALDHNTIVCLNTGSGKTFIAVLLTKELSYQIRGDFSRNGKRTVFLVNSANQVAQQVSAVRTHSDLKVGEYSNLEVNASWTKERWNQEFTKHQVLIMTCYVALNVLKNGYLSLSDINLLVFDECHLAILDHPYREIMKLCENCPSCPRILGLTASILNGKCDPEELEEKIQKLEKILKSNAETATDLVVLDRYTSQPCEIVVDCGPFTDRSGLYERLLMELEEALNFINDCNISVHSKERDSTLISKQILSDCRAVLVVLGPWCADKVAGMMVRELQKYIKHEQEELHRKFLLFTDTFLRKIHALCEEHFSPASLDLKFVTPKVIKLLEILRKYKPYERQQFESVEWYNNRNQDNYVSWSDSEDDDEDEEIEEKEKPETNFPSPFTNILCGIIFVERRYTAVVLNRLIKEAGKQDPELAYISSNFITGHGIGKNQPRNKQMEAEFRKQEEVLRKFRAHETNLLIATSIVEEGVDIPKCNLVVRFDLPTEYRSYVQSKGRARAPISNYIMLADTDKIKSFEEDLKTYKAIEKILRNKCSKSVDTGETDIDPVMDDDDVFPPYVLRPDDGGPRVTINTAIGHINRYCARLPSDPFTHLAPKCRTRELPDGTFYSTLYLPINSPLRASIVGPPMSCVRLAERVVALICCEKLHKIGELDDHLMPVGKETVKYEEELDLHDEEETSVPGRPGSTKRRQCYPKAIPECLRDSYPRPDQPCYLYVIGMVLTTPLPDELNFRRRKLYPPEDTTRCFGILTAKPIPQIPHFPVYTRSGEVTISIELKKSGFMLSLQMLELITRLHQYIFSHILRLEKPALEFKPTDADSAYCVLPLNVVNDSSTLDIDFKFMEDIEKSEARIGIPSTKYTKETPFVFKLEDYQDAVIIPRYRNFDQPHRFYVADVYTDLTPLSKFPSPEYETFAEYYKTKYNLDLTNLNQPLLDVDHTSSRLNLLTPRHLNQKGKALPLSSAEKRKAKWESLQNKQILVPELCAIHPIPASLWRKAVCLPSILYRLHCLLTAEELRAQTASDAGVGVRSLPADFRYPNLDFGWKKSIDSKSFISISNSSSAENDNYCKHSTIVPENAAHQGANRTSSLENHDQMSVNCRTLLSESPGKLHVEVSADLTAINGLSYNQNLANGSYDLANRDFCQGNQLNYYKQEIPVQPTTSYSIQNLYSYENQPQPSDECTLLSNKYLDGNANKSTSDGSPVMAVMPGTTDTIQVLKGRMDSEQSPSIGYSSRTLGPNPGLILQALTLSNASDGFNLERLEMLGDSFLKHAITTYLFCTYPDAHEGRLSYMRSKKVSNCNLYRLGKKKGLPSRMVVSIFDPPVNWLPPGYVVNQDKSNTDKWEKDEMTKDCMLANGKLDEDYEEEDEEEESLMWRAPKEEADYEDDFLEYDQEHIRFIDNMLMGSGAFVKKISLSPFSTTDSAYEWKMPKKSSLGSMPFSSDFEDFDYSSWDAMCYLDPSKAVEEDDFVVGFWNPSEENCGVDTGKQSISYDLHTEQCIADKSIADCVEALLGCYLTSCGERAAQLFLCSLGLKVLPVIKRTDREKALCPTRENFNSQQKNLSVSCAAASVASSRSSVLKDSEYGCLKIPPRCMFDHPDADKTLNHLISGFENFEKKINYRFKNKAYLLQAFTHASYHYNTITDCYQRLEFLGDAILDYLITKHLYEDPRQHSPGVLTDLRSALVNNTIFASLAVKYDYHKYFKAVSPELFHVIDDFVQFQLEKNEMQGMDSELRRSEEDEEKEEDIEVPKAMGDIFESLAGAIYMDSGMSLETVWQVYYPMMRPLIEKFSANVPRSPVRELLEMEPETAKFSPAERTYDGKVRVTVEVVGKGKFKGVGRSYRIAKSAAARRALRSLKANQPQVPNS
An asterisk follows results filed as active. The entries come from a sample that favours hits as a whole.

For CCNC(=O)NNc1c(Cl)cccc1Cl the results were Dicer processing -0.28.
Screening Clc1ccc(Nc2nnns2)cc1 returned Dicer processing 1.6.
For C=CCNc1nc(SCc2ccc(Cl)cc2)nc2sc3c(c12)CCN(C)C3 the results were Dicer processing 0.24.
CCOC(=O)CNC(=O)/C=C/c1cc(Br)c(OC)c(OC)c1 was read as Dicer processing -1.9.
CCCCN(C(C)C)S(=O)(=O)c1ccc(C)cc1 was read as Dicer processing -0.26.
`O=C1CC(c2ccccc2)Cc2c1cnc1[nH]n(-c3ccccc3)c(=O)c21` (configuration not stated) gave Dicer processing 1.7.
FC(F)(F)c1cc(NC(=S)N2CCN(c3ncnc4sccc34)CC2)cc(C(F)(F)F)c1 was read as Dicer processing -0.64.
`Cc1cc(NC(=O)c2sc3ccccc3c2Cl)cc(-c2nc3ncccc3o2)c1O` gave Dicer processing 1.7.
`Cc1cccc(Nc2ncncc2C#N)c1C` gave Dicer processing 3.7*.
`COc1ccc(/C(O)=C2\C(=O)C(=O)N(c3nnc(C)s3)C2c2ccc(Br)cc2)cc1` (configuration not stated) gave Dicer processing 0.48.
Screening COC(=S)NC(=O)/C=C/c1ccccc1 returned Dicer processing 3.5*.
O=C1CC(C(=O)Nc2cccc(F)c2)n2c(nc3ccccc32)N1 (configuration not stated) was read as Dicer processing -0.23.
For CC(C)(C)NC(=O)c1cc2c(n(-c3ccc(Cl)cc3)c1=O)CCCC2=O the results were Dicer processing 0.69.
`CC(C)(CO)NC(=S)Nc1cccc(F)c1` gave Dicer processing -0.02.
CCc1ccc(-c2ncnn2-c2ccc(Cl)cc2)cc1 was read as Dicer processing 3.2*.
COc1cc(C)nc(-n2nc(C)cc2OC)n1 was read as Dicer processing 0.16.
CCN1C(=O)C2(/C(=C(/O)c3ccc4c(c3)CC(C)O4)C(=O)C(=O)N2CCN(C)C)c2ccccc21 (configuration not stated) was read as Dicer processing -1.6.
CCN(CC)Cc1nc2ccccc2[nH]1 was read as Dicer processing 3.4*.
Screening Cc1onc(-c2c(Cl)cccc2Cl)c1NC(=O)N(C)c1ccc(Cl)cc1 returned Dicer processing 1.2.
`CCOc1ccc(/C(O)=C2\C(=O)C(=O)N(c3nnc(C)s3)C2c2ccc(Cl)cc2)cc1` (configuration not stated) gave Dicer processing -0.05.
Screening O=C1c2cccc3cccc(c23)C(=O)N1CC(=O)N1CCc2ccccc21 returned Dicer processing 3.8*.
Screening O=c1cc(CSc2ccc(Cl)cc2)[nH]c2[nH]n(-c3ccccc3)c(=O)c12 returned Dicer processing 5.4*.
Screening N#Cc1cccc(CSc2nccc(=O)[nH]2)c1 returned Dicer processing -3.3.
For CCSCCOC(=O)C1=C(C)NC2=C(C(=O)CC(c3ccccc3)C2)C1c1ccc(N(C)C)cc1 (configuration not stated) the results were Dicer processing 1.6.
Screening Cc1ccc2cccc(NS(=O)(=O)c3ccccc3)c2n1 returned Dicer processing -0.4.
O=C(CSc1nc2ccccc2s1)N1CCc2ccccc21 was read as Dicer processing 1.4.
`O=c1c(Cc2ccccc2)c(O)c2ccccc2n1Cc1ccccc1` gave Dicer processing -1.7.
For CCC(CO)NS(=O)(=O)c1cc(-c2nnc3c4ccccc4c(C)nn23)ccc1OC (configuration not stated) the results were Dicer processing 2.8.
Nc1ccc(-c2nc3ccc(C(=O)O)cc3s2)cc1 was read as Dicer processing 0.3.
Screening Cc1ccc(C(=O)O)cc1-n1c(C)ccc1C returned Dicer processing 0.45.
`COc1cccc(C2C3=C(CC(C)(C)CC3=O)Nc3ncnn32)c1` (configuration not stated) gave Dicer processing 0.19.
CC(C)(C)NC(=O)c1nn2c(c1Br)NC(c1ccccc1)CC2C(F)(F)F (configuration not stated) was read as Dicer processing -0.07.
For CN(/N=C/Cc1nnnn1-c1ccc(Cl)cc1)c1ccccc1 the results were Dicer processing -1.1.
`CC(=O)NNC(=O)c1c(C)nc2cc(C)ccn12` gave Dicer processing -1.
`O=S(=O)(c1ccc(F)cc1)N1CCC(Cc2ccccc2)CC1` gave Dicer processing 0.45.
`Cc1ccc2nc3c(nc2c1C)C(O)=C3O` gave Dicer processing 4.2*.
N#CC1=C(SCc2ccccc2)SC(c2ccc(O)c(O)c2)NC1=O (configuration not stated) was read as Dicer processing 0.3.
For COC(=O)c1ccccc1N1C(=O)C2C3c4ccccc4C(c4ccccc43)C2C1=O (configuration not stated) the results were Dicer processing 4.2*.
Screening CC(=O)CSc1nnc2sc3ccccc3n12 returned Dicer processing -0.21.
CCCC1C2C(=O)N(c3ccccc3)C(=O)C2ON1c1ccc(Cl)c(Cl)c1 (configuration not stated) was read as Dicer processing 7.2*.
For c1ccc(-c2noc(-c3cccc4ccccc34)n2)nc1 the results were Dicer processing 1.3.
Screening COC(=O)c1ccc(Cn2nc([N+](=O)[O-])cc2C)cc1 returned Dicer processing 0.16.

Assay outcomes deposited in PubChem by Center for Chemical Genomics, University of Michigan.
